This note sets out measurements from the supplement of paper PMC10849652.

About 8,800 targets were measured; listed, in parts, are those with a hit and a random draw of the rest. About 0.5% of all pairs of compound and target were hits.

Chain of UniProt P35611 (P35611 whole entry, looked up): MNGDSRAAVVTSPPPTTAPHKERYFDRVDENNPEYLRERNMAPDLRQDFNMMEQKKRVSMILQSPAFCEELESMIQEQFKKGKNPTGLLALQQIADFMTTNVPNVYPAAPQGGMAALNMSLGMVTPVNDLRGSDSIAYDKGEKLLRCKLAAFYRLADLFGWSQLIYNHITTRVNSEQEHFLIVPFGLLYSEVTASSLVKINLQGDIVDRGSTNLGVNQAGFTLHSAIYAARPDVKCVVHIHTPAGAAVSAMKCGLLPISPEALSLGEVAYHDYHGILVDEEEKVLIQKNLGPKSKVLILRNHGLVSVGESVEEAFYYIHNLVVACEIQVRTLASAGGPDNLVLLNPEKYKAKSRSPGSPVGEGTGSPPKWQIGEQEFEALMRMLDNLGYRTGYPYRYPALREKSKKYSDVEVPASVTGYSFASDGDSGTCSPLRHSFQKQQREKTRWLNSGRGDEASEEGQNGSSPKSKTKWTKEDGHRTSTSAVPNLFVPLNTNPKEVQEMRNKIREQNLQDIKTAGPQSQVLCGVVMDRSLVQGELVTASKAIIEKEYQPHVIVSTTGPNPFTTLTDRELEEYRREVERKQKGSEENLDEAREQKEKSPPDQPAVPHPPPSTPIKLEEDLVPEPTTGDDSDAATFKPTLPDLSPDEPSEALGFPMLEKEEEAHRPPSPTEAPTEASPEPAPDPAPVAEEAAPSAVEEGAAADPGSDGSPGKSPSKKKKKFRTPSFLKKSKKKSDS
Chain of UniProt O00763 (O00763 whole entry, looked up): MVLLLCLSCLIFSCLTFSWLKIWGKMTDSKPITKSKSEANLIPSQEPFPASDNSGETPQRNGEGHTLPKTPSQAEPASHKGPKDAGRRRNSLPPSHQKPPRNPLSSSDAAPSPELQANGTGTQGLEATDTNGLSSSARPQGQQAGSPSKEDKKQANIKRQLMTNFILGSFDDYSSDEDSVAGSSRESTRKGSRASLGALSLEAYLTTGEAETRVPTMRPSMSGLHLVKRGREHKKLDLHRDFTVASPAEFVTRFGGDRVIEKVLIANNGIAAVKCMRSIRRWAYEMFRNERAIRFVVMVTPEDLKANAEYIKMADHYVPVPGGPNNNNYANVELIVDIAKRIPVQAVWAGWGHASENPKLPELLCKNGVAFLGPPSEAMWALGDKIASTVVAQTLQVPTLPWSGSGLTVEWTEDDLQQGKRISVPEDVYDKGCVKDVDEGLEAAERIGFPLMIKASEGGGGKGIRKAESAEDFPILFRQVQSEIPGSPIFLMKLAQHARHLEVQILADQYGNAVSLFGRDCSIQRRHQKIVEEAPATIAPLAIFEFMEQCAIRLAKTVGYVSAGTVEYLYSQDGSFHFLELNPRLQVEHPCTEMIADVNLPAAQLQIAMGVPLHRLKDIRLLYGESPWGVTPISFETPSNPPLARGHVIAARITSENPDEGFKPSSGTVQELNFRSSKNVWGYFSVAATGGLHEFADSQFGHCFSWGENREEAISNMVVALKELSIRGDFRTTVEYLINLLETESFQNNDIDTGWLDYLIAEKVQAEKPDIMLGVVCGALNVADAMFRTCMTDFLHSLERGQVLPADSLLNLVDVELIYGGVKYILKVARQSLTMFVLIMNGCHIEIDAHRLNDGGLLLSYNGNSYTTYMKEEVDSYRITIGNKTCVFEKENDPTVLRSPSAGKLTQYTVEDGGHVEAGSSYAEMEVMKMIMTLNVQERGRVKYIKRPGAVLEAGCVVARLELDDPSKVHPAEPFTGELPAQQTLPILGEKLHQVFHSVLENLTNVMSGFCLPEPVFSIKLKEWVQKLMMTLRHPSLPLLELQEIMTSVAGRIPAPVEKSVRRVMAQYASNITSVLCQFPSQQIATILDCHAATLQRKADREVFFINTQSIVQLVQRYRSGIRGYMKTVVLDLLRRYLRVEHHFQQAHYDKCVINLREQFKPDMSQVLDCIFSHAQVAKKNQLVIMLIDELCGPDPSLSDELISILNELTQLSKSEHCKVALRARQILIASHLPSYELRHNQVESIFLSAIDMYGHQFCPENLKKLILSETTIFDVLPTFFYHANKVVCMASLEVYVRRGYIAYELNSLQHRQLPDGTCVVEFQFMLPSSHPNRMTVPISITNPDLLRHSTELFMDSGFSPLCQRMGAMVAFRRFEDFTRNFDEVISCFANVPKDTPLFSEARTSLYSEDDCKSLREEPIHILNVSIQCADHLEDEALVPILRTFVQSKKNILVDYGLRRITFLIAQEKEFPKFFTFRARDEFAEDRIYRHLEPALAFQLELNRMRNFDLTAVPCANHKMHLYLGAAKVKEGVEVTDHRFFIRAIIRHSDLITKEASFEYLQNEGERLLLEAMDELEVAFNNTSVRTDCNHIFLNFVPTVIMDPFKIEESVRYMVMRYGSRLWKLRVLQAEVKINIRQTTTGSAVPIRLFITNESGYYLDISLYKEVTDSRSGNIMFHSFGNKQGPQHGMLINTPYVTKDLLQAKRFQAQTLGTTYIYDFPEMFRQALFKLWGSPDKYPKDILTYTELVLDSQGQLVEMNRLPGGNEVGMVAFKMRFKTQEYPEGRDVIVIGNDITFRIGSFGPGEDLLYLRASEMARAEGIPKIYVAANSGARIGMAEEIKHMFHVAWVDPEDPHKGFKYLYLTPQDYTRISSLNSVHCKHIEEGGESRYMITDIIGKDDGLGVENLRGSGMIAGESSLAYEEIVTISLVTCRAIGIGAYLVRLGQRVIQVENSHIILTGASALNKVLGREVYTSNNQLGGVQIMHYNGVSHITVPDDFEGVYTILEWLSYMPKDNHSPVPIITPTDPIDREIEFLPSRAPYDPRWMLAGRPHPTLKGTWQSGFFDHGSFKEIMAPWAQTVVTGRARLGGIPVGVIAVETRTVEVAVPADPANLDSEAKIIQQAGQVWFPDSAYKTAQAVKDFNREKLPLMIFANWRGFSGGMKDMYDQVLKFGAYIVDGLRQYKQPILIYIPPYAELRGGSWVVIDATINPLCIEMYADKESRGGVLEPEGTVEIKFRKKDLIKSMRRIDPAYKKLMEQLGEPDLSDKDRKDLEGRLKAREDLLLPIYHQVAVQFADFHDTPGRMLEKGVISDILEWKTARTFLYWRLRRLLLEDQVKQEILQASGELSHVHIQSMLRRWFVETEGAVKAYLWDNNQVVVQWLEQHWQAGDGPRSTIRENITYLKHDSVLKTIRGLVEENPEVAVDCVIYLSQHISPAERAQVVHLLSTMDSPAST
Chain of UniProt Q8N8A2 (Q8N8A2 whole entry, looked up): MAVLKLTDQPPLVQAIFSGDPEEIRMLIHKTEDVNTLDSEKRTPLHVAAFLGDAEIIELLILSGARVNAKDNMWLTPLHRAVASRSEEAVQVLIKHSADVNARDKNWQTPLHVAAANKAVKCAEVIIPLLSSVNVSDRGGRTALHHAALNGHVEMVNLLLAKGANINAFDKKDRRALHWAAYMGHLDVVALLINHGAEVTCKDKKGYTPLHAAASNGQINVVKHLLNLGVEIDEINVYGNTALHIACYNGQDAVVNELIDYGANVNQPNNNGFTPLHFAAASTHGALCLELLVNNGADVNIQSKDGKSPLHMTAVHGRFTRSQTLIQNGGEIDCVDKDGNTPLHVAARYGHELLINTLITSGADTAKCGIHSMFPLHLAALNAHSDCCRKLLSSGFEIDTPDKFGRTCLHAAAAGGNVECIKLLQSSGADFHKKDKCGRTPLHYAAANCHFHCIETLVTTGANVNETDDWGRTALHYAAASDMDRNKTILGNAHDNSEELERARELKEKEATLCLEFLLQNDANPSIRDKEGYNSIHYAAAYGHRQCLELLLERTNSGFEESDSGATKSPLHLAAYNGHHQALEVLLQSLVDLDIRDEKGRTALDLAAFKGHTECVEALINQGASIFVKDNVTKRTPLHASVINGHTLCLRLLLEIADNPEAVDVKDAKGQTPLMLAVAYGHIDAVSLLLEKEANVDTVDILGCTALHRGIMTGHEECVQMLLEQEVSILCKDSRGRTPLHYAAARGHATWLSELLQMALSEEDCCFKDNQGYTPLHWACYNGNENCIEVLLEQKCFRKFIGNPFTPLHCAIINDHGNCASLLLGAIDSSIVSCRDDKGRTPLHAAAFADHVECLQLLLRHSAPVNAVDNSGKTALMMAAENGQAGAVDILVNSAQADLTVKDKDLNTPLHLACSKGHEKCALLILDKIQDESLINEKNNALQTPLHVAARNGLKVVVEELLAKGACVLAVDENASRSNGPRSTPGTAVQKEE
Chain of UniProt Q9BRQ8 (Q9BRQ8 whole entry, looked up): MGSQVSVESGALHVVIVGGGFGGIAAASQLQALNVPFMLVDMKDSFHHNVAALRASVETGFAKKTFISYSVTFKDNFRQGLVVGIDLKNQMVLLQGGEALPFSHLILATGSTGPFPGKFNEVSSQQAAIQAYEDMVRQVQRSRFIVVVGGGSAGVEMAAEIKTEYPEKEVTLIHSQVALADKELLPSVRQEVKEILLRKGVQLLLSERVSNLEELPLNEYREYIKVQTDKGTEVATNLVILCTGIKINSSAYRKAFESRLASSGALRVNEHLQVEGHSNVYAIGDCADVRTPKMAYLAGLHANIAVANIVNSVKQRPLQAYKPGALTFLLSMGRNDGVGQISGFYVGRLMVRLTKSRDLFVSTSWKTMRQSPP
Chain of UniProt Q9NRW3 (Q9NRW3 whole entry, looked up): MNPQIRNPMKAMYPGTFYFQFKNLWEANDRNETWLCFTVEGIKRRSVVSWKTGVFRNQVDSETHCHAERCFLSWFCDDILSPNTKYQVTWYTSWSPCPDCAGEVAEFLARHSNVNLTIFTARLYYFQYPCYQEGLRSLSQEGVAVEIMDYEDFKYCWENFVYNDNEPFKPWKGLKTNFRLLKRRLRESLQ
Chain of UniProt Q96GS6 (Q96GS6 whole entry, looked up): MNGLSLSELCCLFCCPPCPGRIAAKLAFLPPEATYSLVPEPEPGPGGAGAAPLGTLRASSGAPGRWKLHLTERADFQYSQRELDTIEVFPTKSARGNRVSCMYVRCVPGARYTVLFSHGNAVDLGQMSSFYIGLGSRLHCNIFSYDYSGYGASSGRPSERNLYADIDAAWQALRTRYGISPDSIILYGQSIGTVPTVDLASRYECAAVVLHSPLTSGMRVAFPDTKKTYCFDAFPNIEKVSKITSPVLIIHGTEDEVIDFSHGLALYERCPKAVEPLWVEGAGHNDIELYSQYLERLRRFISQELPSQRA

Compound in the first assay: NCC(=O)Nc1ccc(-n2nc(C(F)(F)F)cc2-c2ccc3c(ccc4ccccc43)c2)cc1
In words: log2 fold change, soluble protein after heating vs DMSO (PISA); higher = thermal stabilisation; K562 lysate, 10 uM; active = over 0.2 and 3.5 SD of the protein, either way, in both replicates (recomputed). An outline of the steps: (§1)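 Soluble protein was defined as the supernatant remaining after 21,000xg for 90 min, following pooling of heated aliquots and adjustment to 0.5% NP-40 at 4°C. Before that, crude K562 extract at 1 mg/mL protein in PBS pH 7.4 with 1 mM MgCl2 was treated with 10 μM compound for 30 min and heated for 3 min across 48°C-58°C. Quantification used TMTpro 16plex LC-MS/MS with channel sums equalised, and values are log-two fold changes in thermal stability relative to solvent controls from duplicates.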
For the target ALKBH1 (UniProt Q13686), the log2 fold change was -0.089 (inactive). ARL15 (UniProt Q9NXU5): the log2 fold change was 0.007 (inactive).

As to ANP32E isoform 3 (UniProt Q9BTT0), the log2 fold change was 0.135 (inactive). ABHD13 (UniProt Q7L211): the log2 fold change was 0.023 (inactive).

With ALDH18A1 isoform 2 (UniProt P54886), the log2 fold change was 0.097 (inactive). As for ACACB (UniProt O00763), the log2 fold change is -0.026 (inactive). On to ACLY isoform 2 (UniProt P53396), for which the log2 fold change is 0.091 (inactive). With ADD1 isoform 4 (UniProt P35611), the log2 fold change is 0.037 (inactive). On the same count and under the same terms, the figure for APOBEC3C (UniProt Q9NRW3) is 0.055 (inactive); for ADD1 isoform 3 (UniProt P35611) it is -0.024 (inactive); for ALDH1A1 (UniProt P00352) it is -0.038 (inactive).

As to APOB (UniProt P04114), the log2 fold change was 0.063 (inactive).

Take AMDHD2 (UniProt Q9Y303): the log2 fold change was -0.092 (inactive).

As for AIFM2 (UniProt Q9BRQ8), the log2 fold change is -0.014 (inactive). For ABHD17B (UniProt Q5VST6), the log2 fold change was 0.096 (inactive).

For the target ACOX1 isoform 2 (UniProt Q15067), the log2 fold change is 0.009 (inactive).

For the target ADAR isoform 4 (UniProt P55265), the log2 fold change was -0.029 (inactive). With ANKRD30B (UniProt Q9BXX2), the log2 fold change was 0.228 (inactive). Regarding AGO4 (UniProt Q9HCK5), the log2 fold change was -0.007 (inactive). On the same count and under the same terms, with ABHD17A isoform 2 (UniProt Q96GS6) the figure was 0.001 (inactive).

Take ARHGEF2 (UniProt V9GYF0): the log2 fold change is 0.157 (inactive). Turning to ARMCX5 (UniProt Q6P1M9), the log2 fold change is -0.233 (inactive).

Regarding AKAP8L (UniProt Q9ULX6), the log2 fold change was -0.045 (inactive).

In the case of ANKRD44 isoform 2 (UniProt Q8N8A2), the log2 fold change is 0.127 (inactive). On to ABI1 isoform 9 (UniProt Q8IZP0), for which the log2 fold change is 0.046 (inactive).

Compound in a further assay: O=C(CCCCCCC(=O)Nc1ccccc1)NO [vorinostat]
The assay is described as above. An outline of the steps: as §1
Consider ALKBH1 (UniProt Q13686), for which the log2 fold change is -0.284 (active). Take ARL15 (UniProt Q9NXU5): the log2 fold change was -0.109 (inactive).

Take ACACB (UniProt O00763): the log2 fold change is -0.438 (active). Consider ADD1 isoform 4 (UniProt P35611), for which the log2 fold change is 0.237 (inactive). For the target APOBEC3C (UniProt Q9NRW3), the log2 fold change was -0.278 (active).

With ADD1 isoform 3 (UniProt P35611), the log2 fold change is 0.048 (inactive).

Turning to ALDH1A1 (UniProt P00352), the log2 fold change is 0.116 (inactive). As for ABRACL (UniProt Q9P1F3), the log2 fold change was -0.845 (active). In the case of ANXA2 (UniProt H0YL33), the log2 fold change is -0.153 (inactive). Take AIF1L (UniProt Q9BQI0): the log2 fold change is -0.048 (inactive). On to APOB (UniProt P04114), for which the log2 fold change is 0.154 (inactive).

On to ALKBH7 (UniProt Q9BT30), for which the log2 fold change is 1.23 (active). The same measure, in the same setting: the figure for AIFM2 (UniProt Q9BRQ8) is -0.261 (inactive).

With ABHD17B (UniProt Q5VST6), the log2 fold change was 0.219 (inactive). As to ACOX1 isoform 2 (UniProt Q15067), the log2 fold change is 0.09 (inactive). As for ADAR isoform 4 (UniProt P55265), the log2 fold change is -0.35 (active).

AP5B1 (UniProt Q2VPB7): the log2 fold change is -0.062 (inactive).

Consider ANKRD30B (UniProt Q9BXX2), for which the log2 fold change was 0.147 (inactive). Same read-out and setting: with AGO4 (UniProt Q9HCK5) the figure was 0.09 (inactive).

For the target ALDH3A1 (UniProt P30838), the log2 fold change was 0.145 (inactive). Take ABHD17A isoform 2 (UniProt Q96GS6): the log2 fold change was 0.363 (active). As for ARMCX5 (UniProt Q6P1M9), the log2 fold change was 0.102 (inactive). On to AKAP8L (UniProt Q9ULX6), for which the log2 fold change is -0.213 (inactive). On the same count and under the same terms, the figure for ANKRD44 isoform 2 (UniProt Q8N8A2) is 0.073 (inactive); for ABI1 isoform 9 (UniProt Q8IZP0) it is 0.026 (inactive).
